The campaign covered roughly 16,000 compounds. About 5,800 (36%) were called active. Another 23% or so got no clear call; they are omitted. The list shows a part of the results. Unmarked numbers belong to inactive results. Calls follow the shape of the dose curve; as a rule, active = well fitted curve in the direction sought with a large enough effect; inconclusive = small, poorly fitted or top-dose-only effect, or effect the other way; inactive = no such curve, though single readings can be large or run the other way.
% is scaled to controls: 0 for no effect and ±100 for the full control effect.

Sequence of Cytochrome P450 2C19 (Homo sapiens) (P33261 whole entry, looked up): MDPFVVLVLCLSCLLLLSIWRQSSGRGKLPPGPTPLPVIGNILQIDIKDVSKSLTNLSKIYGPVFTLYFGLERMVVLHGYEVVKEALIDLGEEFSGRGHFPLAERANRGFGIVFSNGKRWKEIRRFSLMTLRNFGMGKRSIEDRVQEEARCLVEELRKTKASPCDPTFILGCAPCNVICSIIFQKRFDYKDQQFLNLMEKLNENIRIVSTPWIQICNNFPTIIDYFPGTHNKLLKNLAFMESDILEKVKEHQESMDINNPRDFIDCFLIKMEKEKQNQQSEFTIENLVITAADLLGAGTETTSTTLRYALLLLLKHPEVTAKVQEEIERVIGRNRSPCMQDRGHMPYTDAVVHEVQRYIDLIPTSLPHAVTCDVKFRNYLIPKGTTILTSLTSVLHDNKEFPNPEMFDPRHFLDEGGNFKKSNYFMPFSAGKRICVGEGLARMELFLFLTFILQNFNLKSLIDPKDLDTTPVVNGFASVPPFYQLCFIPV

The experiment has as its target Cytochrome P450 2C19 (Homo sapiens) (UniProt P33261). As to the kind of experiment: Cytochrome panel assay with activity outcomes. To be noted: recombinant CYP, pro-luciferin dealkylation, luminescence, p450-cyp2c19; series mostly up to 57.1 µM.
As for `COCCn1c(=O)cnc2cnc(Nc3cccc(OC)c3)nc21`, the AC50 result was “inactive”.
For `NCCCCN`, the AC50 entry is “inactive”.
On the same count and under the same terms, the value for `CC(=O)NCCc1c[nH]c2ccc(O)cc12` was “inactive”; that for `Cc1cccc(NC(=S)NC(=O)CCc2ccccc2)c1` was 5.62 µM (active); that for `O=C(NC(=S)N(Cc1ccccc1)Cc1ccccc1)c1ccccc1F` was 2.24 µM (active).
On the same count and under the same terms, in the case of `COc1ccc([C@H]2Sc3ccccc3N(CCN(C)C)C(=O)[C@H]2OC(C)=O)cc1` it was “inactive”; in that of `NCCS(=O)O`, “inactive”; in that of `CN(C)c1ccc(-c2nc(NC3CCNCC3)c3ccccc3n2)cc1`, “inactive”.
The same measure, in the same setting: the value for `CCC(C)Nc1c([N+](=O)[O-])cc(C)cc1[N+](=O)[O-]` (stereo not given) was 7.94 µM (active).
As for `CCOC(=O)c1nnc(-c2ccccc2)nc1NCc1ccccc1`, the half-maximal activity concentration (AC50) is 25.1 µM (active).
`NS(=O)(=O)c1ccc(NCc2cnc3ccccc3n2)cc1`: the activity, negative = inhibition is 20.6% [at 11.4 µM].
Same read-out and setting: the value for `NNC(=O)CNc1cccc(Br)c1` was -2.2% [at 11.4 µM].
Consider `Cc1cc(SCC(=O)c2cccs2)nc2c(C)cccc12`, for which the AC50 was 3.16 µM (active).
The same measure, in the same setting: the value for `CCOC(=O)CSc1cc(CS(=O)c2ccc(Cl)cc2)nc(-c2ccccc2)n1` (stereo not given) was 0.126 µM (active).
On to `COC(=O)[C@@]1(Cc2ccccc2)[C@H]2c3cc(C(=O)N4CCCC4)n(Cc4nc5ccccc5[nH]4)c3C[C@H]2CN1C(=O)c1ccccc1`, for which the concentration at half-maximal activity (AC50) was 15.8 µM (active).
Still for that read-out and setting: in the case of `Nc1nc(Cl)nc2c1ncn2[C@@H]1O[C@@H](COP(=O)(O)OP(=O)(O)OP(=O)(O)O)[C@@H](O)[C@H]1O` it was “inactive”; in that of `CCc1cc2cc(C)c(C)cc2nc1SCC(=O)NNC(=O)c1ccco1`, “inactive”.
Consider `OC(CCCN1CCCCC1)(c1ccccc1)c1ccccc1`, for which the AC50 result was “inactive”.
With `O=C(O)Cc1ccc(O)c(O)c1`, the AC50 result is “inactive”.
In the case of `COC(=O)c1[nH]c2cc(OC)ccc2c1NC(=O)CCN1CCSCC1`, the AC50 entry was “inactive”.
Take `COC(=O)C1=C(C)OC(N)=C(C#N)C1C1CCCCC1` (stereo not given): the AC50 was 0.562 µM (active).
On the same count and under the same terms, the value for `CCCCOc1ccc(C(=O)CCN2CCCCC2)cc1` was “inactive”; that for `COc1ccc(Nc2ncc(C(=O)N3CCN(Cc4ccccc4)CC3)c3ccccc23)cc1` was 2 µM (active); that for `CCCS(=O)(=O)N1CCCC(C(=O)N2CCOCC2)C1` (stereo not given) was “inactive”.
Still for that read-out and setting: the value for `COc1ccccc1CNC(=O)CCCn1c(=O)c2ccccc2n(CC(=O)NC2CCCC2)c1=O` was 7.94 µM (active); that for `O=C(CCC(=O)c1cccs1)OCC(=O)N1CCN(C(=O)c2ccco2)CC1` was “inactive”; that for `Cc1ccc(-c2csc(N3CCC(NS(=O)(=O)c4ccc5c(c4)OCCO5)CC3)n2)cc1` was 3.16 µM (active).
Still for that read-out and setting: the value for `O=C(C1CCN(S(=O)(=O)N2CCOCC2)CC1)N1CCN(c2ccccc2)CC1` was 25.1 µM (active); that for `Cc1nc2nc(SCC(=O)NCc3ccco3)nn2c(C)c1Cc1c(F)cccc1Cl` was 15.8 µM (active).
In the case of `CC(C)SC(=N)N`, the AC50 entry is “inactive”.
The same measure, in the same setting: in the case of `CCOC(=O)c1ccc(OC(=O)CCCCCN=C(N)N)cc1` it was “inactive”; in that of `S=C(NCCSCc1c(Cl)cccc1Cl)Nc1ccccc1`, 1.41 µM (active); in that of `CC(C)C[C@H](NC(=O)[C@@H](O)[C@H](N)Cc1ccccc1)C(=O)O`, “inactive”.
The same measure, in the same setting: the value for `Cc1ccc(NC(=O)N/C=C/c2ccc(Cl)cc2)cc1` was “inactive”; that for `Cc1ccc(OCC(=O)NC2=NCCS2)cc1` was 17.8 µM (active); that for `Cc1nc2c(n1C1CCCCC1)C(=O)c1ccccc1C2=O` was 2.82 µM (active).
Regarding `CC(C)[C@@H](OCc1ccccc1)[C@H](C)/C=N\OC[C@@H](O)[C@@H]1O[C@@H]2OC(C)(C)O[C@@H]2[C@H]1O`, the activity, negative = inhibition is -18.3% [at 11.4 µM].
Turning to `CN1CCN(c2ncc3nc(-c4ccc(Cl)cc4)c(=O)n(C4CC4)c3n2)CC1`, the AC50 result is “inactive”.
In the case of `COc1ccc(CCNC(=O)Cn2c(=O)oc3ccccc32)cc1OC`, the AC50 result was “inactive”.
Still for that read-out and setting: the value for `CNCC[C@H](Oc1ccccc1OC)c1ccccc1` was “inactive”.
Take `c1nc(NC2CCNCC2)c2cc(-c3ccc4c(c3)OCO4)ccc2n1`: the AC50 result was “inactive”.
On the same count and under the same terms, the value for `COC(=O)[C@@]1(Cc2ccccc2)[C@H]2c3cc(C(=O)N4CCCC4)n(Cc4ccccn4)c3C[C@H]2CN1C(=O)c1ccccc1` was 10 µM (active).
For `CCN(CC)S(=O)(=O)c1cccc2c(N(C)C)cccc12`, the AC50 was 3.98 µM (active).
`CC(=O)OCC1=C(C(=O)O)N2C(=O)[C@@H](NC(=O)Cc3cccs3)[C@@H]2SC1`: the AC50 result was “inactive”.
On the same count and under the same terms, the value for `COc1ccc(CCN(C)Cc2ccc(OCc3ccccc3)c(OC)c2)cc1OC` was “inactive”.
The same measure, in the same setting: in the case of `COc1ccc2nc(N)sc2c1` it was 31.6 µM (active); in that of `COc1ccc(-c2ccc(=O)n(CC(=O)Nc3nnc(C(C)C)s3)n2)cc1OC`, “inactive”.
For `NC(=O)N/N=C\c1ccc([N+](=O)[O-])o1`, the activity, negative = inhibition is -7.91% [at 25.6 µM].
Regarding `CN(C)c1ccc(-c2cncnc2NCc2ccccc2)cc1`, the AC50 was 0.398 µM (active).
For the compound `Oc1ccc(Br)cc1CNn1cnnc1`, the AC50 entry was “inactive”.
The same measure, in the same setting: in the case of `O=c1cnc2cnc(N3CCOCC3)nc2n1C[C@H]1CCCO1` it was “inactive”; in that of `COC(=O)C1Cc2c([nH]c3ccccc23)CN1` (stereo not given), 3.98 µM (active).
On the same count and under the same terms, in the case of `CCN(CC)C(=O)c1ccc(O)c(OC)c1` it was “inactive”; in that of `CC1CC/C(=C\c2ccc3c(c2)OCO3)C(=O)/C1=C/c1ccc2c(c1)OCO2` (stereo not given), 2.82 µM (active); in that of `Oc1ccc([C@@H]2CNCCc3c2cc(O)c(O)c3Cl)cc1`, “inactive”.
As for `COc1ccc(CC(=S)N2CCOCC2)cc1OC`, the AC50 was 10 µM (active).
Consider `Cc1ccc(C)c(NC(=O)Cn2c([N+](=O)[O-])cnc2C)c1`, for which the AC50 result is “inactive”.
Consider `Cc1noc(C)c1-c1nccc(N2CCN(C)CC2)n1`, for which the AC50 result was “inactive”.
With `CCCCN1CCC(COC(=O)c2cc(Cl)c(N)c3c2OCCO3)CC1`, the AC50 result is “inactive”.
On the same count and under the same terms, the value for `Cc1cc(C)c(C#N)c(SCS(=O)c2ccc(C(C)(C)C)cc2)n1` (stereo not given) was 3.16 µM (active).
`CC(N)=NCCCC[C@H](N)C(=O)O`: the AC50 result was “inactive”.
Regarding `c1ccc(CCN2CCN=C2Cc2ccccc2)cc1`, the activity, negative = inhibition is 7.77% [at 11.4 µM].
As to `Cc1ccc2oc(-c3cccc(NC(=S)NC(=O)/C=C/c4ccco4)c3)nc2c1`, the AC50 was 6.31 µM (active).
As for `Cc1ccc(C(c2ccc(C)o2)c2cccc([N+](=O)[O-])c2O)o1`, the AC50 was 3.55 µM (active).
On the same count and under the same terms, in the case of `COc1ccccc1CNc1nc(-c2ccc(N(C)C)cc2)nc2ccccc12` it was 10 µM (active).
Still for that read-out and setting: the value for `O=c1cnc2cnc(N3CCOCC3)nc2n1C1CC1` was “inactive”; that for `CC(Sc1nnc(C(C)N(C)C)n1-c1ccc(Cl)cc1)C(=O)Nc1ccc2c(c1)OCO2` (stereo not given) was 22.4 µM (active); that for `Cc1cccc(C)c1NC(=S)NC(=O)CCc1ccccc1` was 3.55 µM (active).
Still for that read-out and setting: in the case of `CC(=O)OCC1=C(C(=O)O)N2C(=O)[C@@H](NC(=O)CSc3ccncc3)[C@@H]2SC1` it was “inactive”.
Regarding `Cc1ccc(S(=O)(=O)NCCSc2nnnn2C)cc1`, the half-maximal activity concentration (AC50) was 5.01 µM (active).

Broadly, the AC50 is the midpoint of the concentration-response curve, whichever way the signal moves.

The values above are taken from PubChem BioAssay AID1851 (National Center for Advancing Translational Sciences (NCATS), 2009).
